Measurements as given in PubChem BioAssay (NCI).
The panel holds about 79,000 compounds, 15% with a hit somewhere; the sample as a whole holds those more often. Activity calls are given as the source filed them. Rule as the data show it: active = growth inhibition above about 70%; inactive = the rest.

Assay: NCI Yeast Anticancer Drug Screen. Data for the rad52 strain (AID 147);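 also: 0% = growth of vehicle-treated control cultures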
Conditions: S. cerevisiae rad52 mutant growth inhibition, active compounds read high
Experimental: Growth inhibition of yeast strains with defined genetic alterations is measured as a screen for potential anti-cancer activity. Selected strains with alterations in DNA damage repair or cell cycle control were exposed to compounds and growth inhibition was measured relative to vehicle treated controls. The strain used in this assay is rad52

Measured: growth inhibition

CCC(=O)c1cccc2ccccc12
inactive: at 1.2 µM 1% | at 3.7 µM 2% | at 11.0 µM 1% | at 33.0 µM 2% | at 100.0 µM -1%

Cc1cc(N=Nc2ccc(S(=O)(=O)[O-])cc2)cc(C(=O)[O-])c1[O-].NC1CCCCC1N.[Na+].[Pt+4]
inactive: at 1.2 µM 6% | at 3.7 µM 33%
active: at 11.0 µM 99% | at 33.0 µM 98% | at 100.0 µM 98%

CN=C(N)N/N=C/c1ccc2c(c1)Cc1ccccc1-2
active: at 100.0 µM 94%
inactive: at 1.2 µM 6% | at 3.7 µM 19% | at 11.0 µM 20% | at 33.0 µM 31%

COc1ccc(N=C2C(=O)Nc3ccc(Br)cc32)cc1
inactive: at 1.2 µM 14% | at 3.7 µM 15% | at 11.0 µM 18% | at 33.0 µM 23% | at 100.0 µM 17%

N#C/C(=C\c1cccc(OCc2ccccc2)c1)c1ccc([N+](=O)[O-])cc1
inactive: at 1.2 µM -24% | at 3.7 µM -19% | at 11.0 µM -26% | at 33.0 µM -28% | at 100.0 µM -37%

N/C(=N\OC(=O)NC(Cl)=C(Cl)Cl)c1cc(C(F)(F)F)cc(C(F)(F)F)c1
active: at 100.0 µM 98%
inactive: at 1.2 µM -14% | at 3.7 µM -11% | at 11.0 µM -2% | at 33.0 µM 64%

O=C1C=CC(=O)c2c(O)c(Nc3ccc(OC(F)(F)F)cc3)c(Cl)c(O)c21
active: at 100.0 µM 81%
inactive: at 1.2 µM 9% | at 3.7 µM 12% | at 11.0 µM 17% | at 33.0 µM 32%

[N-]=N[N+]#I1OC(C(F)(F)F)(C(F)(F)F)c2ccccc21
inactive: at 1.2 µM 44%
active: at 3.7 µM 82% | at 11.0 µM 97% | at 33.0 µM 99% | at 100.0 µM 100%
